# Data: ChEMBL document CHEMBL3988442, “University of Dundee, Small-Polar-MMV Screening Library” (2021)
# For some assays here: Potency and affinity values are given separately.
# Assays:
# Design in all cases: scale not given: direction of the effect not stated beside the values
# [1] = molecular target: Protein translocase subunit SecA (Escherichia coli (strain K12)) (UniProt P10408); assay: Assay to Identify E. coli SecA ATPase Inhibitors; format: functional; conditions: 30 µM
# [2] = molecular target: T1, Ubiquitin-activating enzyme e1, putative (Leishmania donovani (strain BPK282A1)) (UniProt E9BSI1); assay: Leishmania donovani Ubiquitin Activating Enzyme (LdE1); format: functional; conditions: 30 µM
# T1 sequence (whole entry): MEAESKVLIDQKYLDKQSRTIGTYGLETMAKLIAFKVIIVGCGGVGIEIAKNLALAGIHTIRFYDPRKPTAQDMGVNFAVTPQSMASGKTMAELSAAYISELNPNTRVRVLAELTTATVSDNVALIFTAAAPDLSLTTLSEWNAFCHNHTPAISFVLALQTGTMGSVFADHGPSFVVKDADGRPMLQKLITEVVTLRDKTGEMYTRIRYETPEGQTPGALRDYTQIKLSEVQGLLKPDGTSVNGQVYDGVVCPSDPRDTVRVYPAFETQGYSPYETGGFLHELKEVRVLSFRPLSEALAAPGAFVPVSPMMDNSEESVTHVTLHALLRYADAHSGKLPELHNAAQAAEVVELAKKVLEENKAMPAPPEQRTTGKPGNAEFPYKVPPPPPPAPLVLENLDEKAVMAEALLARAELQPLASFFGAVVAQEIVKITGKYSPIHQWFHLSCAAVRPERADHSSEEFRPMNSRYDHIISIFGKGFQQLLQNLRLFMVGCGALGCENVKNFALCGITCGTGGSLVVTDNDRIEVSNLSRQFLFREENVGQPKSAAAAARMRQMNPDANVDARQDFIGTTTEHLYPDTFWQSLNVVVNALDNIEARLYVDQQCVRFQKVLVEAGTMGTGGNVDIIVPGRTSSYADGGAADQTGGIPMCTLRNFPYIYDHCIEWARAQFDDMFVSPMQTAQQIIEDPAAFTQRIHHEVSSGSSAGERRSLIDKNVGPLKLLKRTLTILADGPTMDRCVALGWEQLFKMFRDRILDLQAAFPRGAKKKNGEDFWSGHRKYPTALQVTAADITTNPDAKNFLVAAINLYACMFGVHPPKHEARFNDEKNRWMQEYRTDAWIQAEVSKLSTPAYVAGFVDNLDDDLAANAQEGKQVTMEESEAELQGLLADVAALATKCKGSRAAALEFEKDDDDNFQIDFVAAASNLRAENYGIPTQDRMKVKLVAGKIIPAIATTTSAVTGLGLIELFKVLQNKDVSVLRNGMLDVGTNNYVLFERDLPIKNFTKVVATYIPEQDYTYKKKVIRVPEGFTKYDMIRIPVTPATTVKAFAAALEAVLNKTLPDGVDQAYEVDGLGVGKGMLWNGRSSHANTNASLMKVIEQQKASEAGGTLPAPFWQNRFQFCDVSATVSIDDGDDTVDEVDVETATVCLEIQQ
# [3] = molecular target: AMP-activated protein kinase, AMPK (Homo sapiens) (UniProt P54646+O43741+P54619+Q9UGJ0+Q9Y478+Q13131+Q9UGI9); assay: AMP-dependent Kinase enzyme assay. An in vitro enzyme assay that detects ADP turnover that is directly proportional to AMPK activity. This uses naive AMPK that is activated during the assay with MK-8722; format: functional; conditions: 30 µM
# [4] = molecular target: Sialic acid-binding Ig-like lectin 9 (Homo sapiens) (UniProt Q9Y336); assay: Hs-Siglec9 ALPHAscreen SOP 20170721; conditions: 10 µM
# Trypanosoma cruzi = assay: Trypanosoma cruzi phosphomannomutase and mannose-1-phosphate guanylyltransferase assay; format: functional; conditions: 10 µM
# [5] = molecular target: T2, Arginase-2, mitochondrial (Homo sapiens) (UniProt P78540); assay: in vitro enzyme assay to detect the production of urea directly proportional to the activity of Arginase II; format: functional; conditions: 33.3 µM; further: in the data most compounds retested in dose-response had high values
# T2 sequence (whole entry): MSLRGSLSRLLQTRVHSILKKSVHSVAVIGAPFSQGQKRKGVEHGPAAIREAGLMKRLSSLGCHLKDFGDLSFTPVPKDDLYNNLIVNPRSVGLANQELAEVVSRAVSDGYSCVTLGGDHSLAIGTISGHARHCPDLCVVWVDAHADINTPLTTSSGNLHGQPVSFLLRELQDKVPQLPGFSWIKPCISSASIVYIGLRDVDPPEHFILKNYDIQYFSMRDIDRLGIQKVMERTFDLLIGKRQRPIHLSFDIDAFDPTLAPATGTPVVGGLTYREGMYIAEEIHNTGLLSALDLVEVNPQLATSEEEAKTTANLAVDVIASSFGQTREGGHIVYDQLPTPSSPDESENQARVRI
# [6] = molecular target: T3, Proteasome subunit beta (Trypanosoma cruzi) (UniProt O96673); assay: Trypanosoma cruzi proteasome chymotrypsin-like activity (TcProtChymo) assay.; further: in the data most compounds retested in dose-response had high values; format: functional; conditions: 9.37 µM
# T3 sequence (whole entry): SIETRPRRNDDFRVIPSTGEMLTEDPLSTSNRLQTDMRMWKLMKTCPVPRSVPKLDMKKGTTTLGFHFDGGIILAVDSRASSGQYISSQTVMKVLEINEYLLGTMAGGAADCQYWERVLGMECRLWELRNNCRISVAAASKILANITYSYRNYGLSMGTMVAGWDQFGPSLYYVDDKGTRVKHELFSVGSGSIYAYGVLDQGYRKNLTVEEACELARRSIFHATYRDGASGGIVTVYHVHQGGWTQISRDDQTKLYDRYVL
# Homo sapiens = species on record: Homo sapiens; assay: To identify inhibition of the IFN signalling (Jak-Stat) pathway via expression of an eGFP reporter gene under the control of an IFN-stimulated response element (ISRE) containing MxA promoter.; format: functional; conditions: 30 µM
# [7] = molecular target: T4, Tyrosyl-tRNA synthetase, putative (Trypanosoma cruzi (strain CL Brener)) (UniProt Q4DSP6); assay: Trypanosoma cruzi tyrosyl tRNA synthetase (TcYRS) _High Tyrosine SOP; format: functional; conditions: 30 µM; further: in the data most compounds retested in dose-response had high values
# T4 sequence (whole entry): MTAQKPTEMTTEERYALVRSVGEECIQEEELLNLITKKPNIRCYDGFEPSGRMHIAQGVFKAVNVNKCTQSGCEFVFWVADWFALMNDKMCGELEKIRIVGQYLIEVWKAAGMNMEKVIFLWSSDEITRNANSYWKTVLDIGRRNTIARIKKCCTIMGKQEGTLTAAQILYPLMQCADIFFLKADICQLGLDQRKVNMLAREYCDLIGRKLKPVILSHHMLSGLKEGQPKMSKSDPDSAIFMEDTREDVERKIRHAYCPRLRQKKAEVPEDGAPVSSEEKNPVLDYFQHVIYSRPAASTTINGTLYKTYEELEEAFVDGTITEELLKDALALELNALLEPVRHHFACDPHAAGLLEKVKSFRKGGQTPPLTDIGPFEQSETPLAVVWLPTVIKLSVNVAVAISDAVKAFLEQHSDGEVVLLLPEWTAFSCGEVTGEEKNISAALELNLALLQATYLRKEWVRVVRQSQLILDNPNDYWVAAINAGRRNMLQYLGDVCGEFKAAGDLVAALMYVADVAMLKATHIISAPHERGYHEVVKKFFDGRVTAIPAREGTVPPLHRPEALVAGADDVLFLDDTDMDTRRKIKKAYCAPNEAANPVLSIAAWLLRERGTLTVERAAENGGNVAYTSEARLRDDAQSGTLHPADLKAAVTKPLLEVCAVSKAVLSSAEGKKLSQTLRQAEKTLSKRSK
# [8] = molecular target: T4, Tyrosyl-tRNA synthetase, putative (Trypanosoma cruzi (strain CL Brener)); assay: Trypanosoma cruzi tyrosyl tRNA synthetase (TcYRS) SOP; format: functional; conditions: 30 µM
# [9] = molecular target: Chromo domain-containing protein 1 (Saccharomyces cerevisiae (strain ATCC 204508 / S288c) (Baker's yeast)) (UniProt P32657); assay: ScCHD-1 Enzyme Inhibition Assay; format: functional; conditions: 30 µM; further: in the data most compounds retested in dose-response had high values
# Chain of Chromo domain-containing protein 1 (Saccharomyces cerevisiae (strain ATCC 204508 / S288c) (Baker's yeast)) (P32657 whole entry, the tested form may be a part): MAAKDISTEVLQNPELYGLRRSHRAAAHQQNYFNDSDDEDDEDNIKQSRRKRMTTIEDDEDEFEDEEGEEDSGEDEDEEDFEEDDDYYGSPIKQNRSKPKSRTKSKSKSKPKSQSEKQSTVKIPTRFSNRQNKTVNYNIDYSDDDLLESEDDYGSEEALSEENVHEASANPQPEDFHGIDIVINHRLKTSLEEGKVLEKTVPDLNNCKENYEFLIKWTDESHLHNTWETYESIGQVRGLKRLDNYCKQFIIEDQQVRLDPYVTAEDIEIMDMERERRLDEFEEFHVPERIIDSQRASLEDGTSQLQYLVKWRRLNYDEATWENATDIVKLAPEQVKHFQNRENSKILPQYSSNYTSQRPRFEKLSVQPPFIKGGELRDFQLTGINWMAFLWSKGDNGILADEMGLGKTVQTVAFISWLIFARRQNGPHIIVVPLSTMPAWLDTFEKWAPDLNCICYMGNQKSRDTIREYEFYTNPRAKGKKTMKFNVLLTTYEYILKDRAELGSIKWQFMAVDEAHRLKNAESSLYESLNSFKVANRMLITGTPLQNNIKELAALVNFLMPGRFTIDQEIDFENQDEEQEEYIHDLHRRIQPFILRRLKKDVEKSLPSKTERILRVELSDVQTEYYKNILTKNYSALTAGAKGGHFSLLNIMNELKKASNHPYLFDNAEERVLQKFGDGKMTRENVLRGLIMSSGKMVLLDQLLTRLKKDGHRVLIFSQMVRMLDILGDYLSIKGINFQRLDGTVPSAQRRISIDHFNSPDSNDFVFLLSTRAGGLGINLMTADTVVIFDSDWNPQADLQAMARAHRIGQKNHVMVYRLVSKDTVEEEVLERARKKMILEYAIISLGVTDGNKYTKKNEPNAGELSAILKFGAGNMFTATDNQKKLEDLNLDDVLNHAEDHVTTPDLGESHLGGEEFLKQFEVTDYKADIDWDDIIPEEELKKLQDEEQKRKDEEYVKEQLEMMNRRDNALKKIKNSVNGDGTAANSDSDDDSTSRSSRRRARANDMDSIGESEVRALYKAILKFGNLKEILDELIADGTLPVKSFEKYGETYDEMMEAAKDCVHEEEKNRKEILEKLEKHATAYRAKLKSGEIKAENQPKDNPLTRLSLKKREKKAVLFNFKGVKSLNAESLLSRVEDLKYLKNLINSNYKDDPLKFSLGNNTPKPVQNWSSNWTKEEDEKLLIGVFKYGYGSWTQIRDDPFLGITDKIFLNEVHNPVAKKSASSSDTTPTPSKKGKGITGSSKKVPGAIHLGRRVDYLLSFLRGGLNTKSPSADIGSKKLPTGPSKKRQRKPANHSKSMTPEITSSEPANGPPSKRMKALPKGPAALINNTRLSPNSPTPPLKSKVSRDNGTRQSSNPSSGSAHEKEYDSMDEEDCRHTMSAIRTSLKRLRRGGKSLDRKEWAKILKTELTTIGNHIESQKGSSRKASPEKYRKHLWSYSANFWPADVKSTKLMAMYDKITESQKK
# Chain of Sialic acid-binding Ig-like lectin 9 (Homo sapiens) (Q9Y336 whole entry): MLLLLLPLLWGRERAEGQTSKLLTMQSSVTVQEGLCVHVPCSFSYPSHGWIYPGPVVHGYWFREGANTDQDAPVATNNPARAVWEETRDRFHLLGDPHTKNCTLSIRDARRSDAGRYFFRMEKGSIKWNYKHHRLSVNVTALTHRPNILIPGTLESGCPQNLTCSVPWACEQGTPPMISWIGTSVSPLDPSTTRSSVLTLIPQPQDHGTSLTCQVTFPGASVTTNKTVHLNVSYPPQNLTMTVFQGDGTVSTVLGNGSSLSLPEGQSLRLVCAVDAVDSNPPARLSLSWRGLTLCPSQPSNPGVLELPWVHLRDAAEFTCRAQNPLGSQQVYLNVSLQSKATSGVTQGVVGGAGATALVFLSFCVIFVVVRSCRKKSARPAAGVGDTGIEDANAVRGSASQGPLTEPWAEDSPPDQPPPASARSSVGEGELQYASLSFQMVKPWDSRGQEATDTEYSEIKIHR
# Chain of Protein translocase subunit SecA (Escherichia coli (strain K12)) (P10408 whole entry): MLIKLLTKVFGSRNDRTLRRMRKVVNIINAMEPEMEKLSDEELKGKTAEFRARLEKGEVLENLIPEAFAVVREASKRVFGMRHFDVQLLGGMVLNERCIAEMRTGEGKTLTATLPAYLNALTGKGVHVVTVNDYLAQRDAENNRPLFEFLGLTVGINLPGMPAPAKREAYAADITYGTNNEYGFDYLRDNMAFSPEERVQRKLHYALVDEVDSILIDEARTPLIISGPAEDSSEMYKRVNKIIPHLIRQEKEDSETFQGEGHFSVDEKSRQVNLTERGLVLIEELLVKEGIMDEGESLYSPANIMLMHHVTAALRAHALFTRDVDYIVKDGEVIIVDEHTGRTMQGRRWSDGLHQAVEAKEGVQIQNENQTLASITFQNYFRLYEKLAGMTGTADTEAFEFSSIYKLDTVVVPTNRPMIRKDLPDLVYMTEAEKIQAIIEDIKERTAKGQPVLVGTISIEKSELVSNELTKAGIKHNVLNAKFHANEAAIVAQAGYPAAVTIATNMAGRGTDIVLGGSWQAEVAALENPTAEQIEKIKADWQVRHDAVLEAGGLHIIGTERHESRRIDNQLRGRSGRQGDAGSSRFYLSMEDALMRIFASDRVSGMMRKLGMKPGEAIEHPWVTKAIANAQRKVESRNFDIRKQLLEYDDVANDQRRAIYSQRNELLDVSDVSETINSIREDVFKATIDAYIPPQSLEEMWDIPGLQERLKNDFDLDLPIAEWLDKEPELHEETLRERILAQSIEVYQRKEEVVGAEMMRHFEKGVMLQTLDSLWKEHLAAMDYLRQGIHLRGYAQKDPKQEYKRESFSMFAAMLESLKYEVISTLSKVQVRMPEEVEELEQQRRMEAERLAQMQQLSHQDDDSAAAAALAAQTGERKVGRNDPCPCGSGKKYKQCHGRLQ
SMILES,Percent Effect [1] [%],Percent Effect [2] [%],Percent Effect [3] [%],Percent Effect [4] [%],Percent Effect (Trypanosoma cruzi) [%],Percent Effect [5] [%],Percent Effect [6] [%],Percent Effect (Homo sapiens) [%],Percent Effect [7] [%],Percent Effect [8] [%],Percent Effect [9] [%]
Cc1cnn(C2CCCN(C(=O)c3cccc(Cn4ccnc4)c3)C2)c1 (configuration not stated),-1.7,13.9,-5.85,-7.26,2.36,-4.09,17.3,25.8,1.04,10.1,-30.4
CCN(CC)CCNC(=O)c1nn(CC)cc1Cl,0.115,20,-10.1,-7.51,2.55,-10.7,9.43,29.3,5.29,10.3,-9.1
Cc1cc(NC(=O)CN2CCN(c3nccs3)C(C)C2)n(C)n1 (configuration not stated),-1.17,-2.7,-3.28,12,0.279,0.924,4.49,-4.36,1.98,3.66,10.5
CC1CCc2nc(O)c(C(=O)NCc3cccc(F)c3)cc2C1 (configuration not stated),-3.85,-12,11.6,0.168,-3.54,-5.46,4.99,9.92,-1.06,0,-2.98
CN(Cc1cccc(O)c1)CC1CCCN(CCc2ccc(Cl)cc2)C1 (configuration not stated),-6.32,-13.5,1.05,9.76,2.64,4.22,-2.32,27.2,4.3,11.1,-0.68
COCCC(=O)Nc1ccnc(Oc2ccccc2)c1,2.99,-5.26,0.138,-14,-6.91,7.1,15.4,19.5,1.06,7.79,-6.2
Cn1cc(C(=O)CC2CCCN2C(=O)c2n[nH]c3ccccc23)cn1 (configuration not stated),-2.35,1.27,3.62,0.382,2.56,1.94,7.03,-8.13,7.29,2.53,-9.86
Cc1cc(CN(C)Cc2cc3c(cc2OC(F)F)OCO3)on1,-6.72,2.7,1.74,-1.22,-0.684,3.23,5.24,-2.07,0,1.24,-2.37
COCCN1C[C@@H]2CCCO[C@@H]2[C@H](N(C)Cc2ccco2)C1,-2.66,10.7,1.93,-6.59,2.56,50.6,11,16.7,7.45,16.7,-2.07
COc1ccc(C)cc1CNCc1ccc(-n2nc(C)cc2C)nc1,0.678,10.5,3.46,0.511,-2.82,1.15,12.2,22.1,3.43,17.1,-9.32
CCS(=O)(=O)N1CCO[C@H]2[C@H](OCC3CCCC3)CC[C@@H]21,-3.86,5.33,0.773,0.841,5.21,-50.7,7.01,2.31,1.04,15,-5.43
Cc1cc(-c2nnn(CCNS(C)(=O)=O)n2)ccc1F,-6.86,5.48,0.593,2.92,3.17,0.399,4.71,17.4,9.38,18.5,-2.42
CSCCCNC(=O)Nc1cccc(-c2nccn2C)c1,-3.41,6.94,-0.0628,2.76,-0.0972,1.32,16.8,10.7,1.05,2.56,-2.41
COCCOc1ccc(NC(=O)C2CC(=O)N(C)C2)cn1 (configuration not stated),0.0993,12.7,-16.4,-3.76,-5.95,6.46,1.06,23.3,1.48,11.4,-5.38
O=C([C@@H]1CC[C@@H]2[C@@H](CCN2Cc2cccc(F)c2)O1)N1CCCCO1,3,-34.7,4.08,2.78,-3.28,-52.5,9.23,16.6,2.08,22.5,-4.83
CC(=O)N1CCCN(C(=O)NCCc2ccc(Cl)s2)CC1,-2.98,-1.27,2.05,0.11,2.97,-4.95,6.35,15.8,3.12,7.59,7.14
COc1ncccc1NC(=O)NC1CCOc2ccccc21 (configuration not stated),-1.57,16.2,-3.28,8.29,5.29,-4.62,8.08,23.4,6.93,25.6,-3.65
O=C(NCCN1CCCCCC1=O)c1ccn(-c2ccc(F)cc2)n1,1.12,13.5,-9.65,-9.89,-6.51,0,15.5,24.8,4.43,16.1,-5.87
Cc1ccc2c(n1)N(CCN(C)C)CCN(C(=O)c1ccc[nH]1)C2,-0.711,10.7,6.26,-13,-8.07,1.63,18.6,-6.38,1.06,3.85,-1.69
O=C(c1cccs1)N1CCC2(C1)c1ccccc1S(=O)(=O)N2CC1CC1 (configuration not stated),-4.28,2.67,12.3,1.53,-0.197,-8.62,2.03,17.7,5.32,6.41,1.11
c1coc(-c2noc(CN3CCC(c4ccn[nH]4)CC3)n2)c1,-1.24,5.41,-3.37,31.9,5.02,0,16.4,3.15,-1.59,7.32,-4.25
Cn1nc2c(cc1=O)CN(CC(=O)Nc1ccc(Cl)cn1)CC2,-3.42,18.1,-417,5.46,-0.291,-1.32,12.3,-2.31,-2.1,-5.13,-1.83
